Sampled rows, rich in hits. Any-hit rate of the full collection: about 1.5%.
IDE act = human IDE activators in live cells, primary screen, fluorescence polarization, HEK cells, FAbeta-B substrate; 340,000 tested, 0.073% active; activation, % at 5.96 µM; Insulin-degrading enzyme (Homo sapiens), P14735; AID 493087, 2011; FAbeta-B cleavage; 0% vehicle, 100% cell-free pure enzyme wells;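 active = activation above the mean of all tested compounds plus 3 SD, set per screening campaign, cut at about 17% in these data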
IDE cell inh = human IDE inhibitors in live cells, primary screen, fluorescence polarization, HEK cells, FAbetaB substrate | Insulin-degrading enzyme (Homo sapiens), P14735 | FAbetaB cleavage | inhibition, % at 5.59 µM | 320,000 tested, 0.41% active;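 active = percent inhibition above the average of all tested compounds plus 3 SD, set per screening campaign, cut at about 16% in these data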;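 also: IDE supplied by intact live HEK cells; FP after avidin binding of uncleaved biotin substrate so inhibition keeps polarization high; 0% = DMSO wells and 100% = 60 µM reference IDE inhibitor Ii1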
RTF Ca sens inh = cardiac RTF calcium sensitivity inhibitors, primary screen, biochemical, IANBD-TnC fluorescence, EC70 calcium | AID 493244, 2011 | inhibition, % at 7.15 µM | IANBD-labeled cardiac RTF, Ca2+ fluorescence | 340,000 tested, 0.12% active;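 active = inhibition above the mean inhibition of all tested compounds plus 3 SD, cut at about 17% in these data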;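 also: assay run at fixed EC70 calcium of 1.6 mM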
CRFBP-R2 agonist = agonists of CRF-BP/CRF-R2 complex, primary screen, cell-based, HEK293, calcium dye fluorescence, uHTS | calcium dye fluorescence (FLIPR); percent of saturating CRF peptide response | activation, % at 13.2 µM | 350,000 tested, 0.46% active | AID 588473, 2011;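 active = activation of at least 50%, plus an integration ratio under a set limit after plate pattern correction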;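 also: plate controls were neutral control wells without compound for no effect and CRF at EC100 for full effect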
cardiac RTF act = cardiac RTF calcium sensitivity activators, primary screen, biochemical, IANBD-TnC fluorescence, EC20 calcium | AID 493008, 2010 | Troponin I, cardiac muscle (Homo sapiens) + Troponin T, cardiac muscle (Homo sapiens) + … | activation, % at 7.2 µM | 340,000 tested, 0.24% active | IANBD-labeled TnC RTF fluorescence at EC20 calcium; 0% EC20 calcium, 100% full calcium;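 active = activation above the mean over all tested compounds plus 3 SD, cut at about 30% in these data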;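 also: rise in fluorescence read as greater calcium sensitivity of cardiac thin filaments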
CRFR2-BP antag = antagonists of CRF-BP/CRF-R2 complex, primary screen, cell-based, HEK293, calcium dye fluorescence, uHTS; 350,000 tested, 0.59% active; CRF-induced calcium fluorescence; inhibition, % at 11.8 µM;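 active = inhibition of the ligand-induced calcium signal above about 50% at the single tested concentration, limit read from the data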
* hit, by the source's call; i = inactive; · = no result shown; + = active, no number.

SMILES	IDE act	IDE cell inh	RTF Ca sens inh	CRFBP-R2 agonist	cardiac RTF act	CRFR2-BP antag
O=C(c1cnn(C(=O)c2ccco2)c1)c1cc(F)ccc1O	27*	2	-1	0	1	-1
CCN1C(=O)C(=CC=CN(C)c2ccccc2)SC1=S	·	·	·	103*	·	-65
COc1ccc(CN2CC(=O)N(c3cccc(Cl)c3)C2=S)cc1OC	2	-1	2	1	-1	90*
CC(C)(O)C#Cc1ccccc1C(=O)NC(CC(N)=O)C(=O)O (stereo unspecified)	18*	-3	-10	0	3	3
COc1ccccc1N1C(=O)C2C(C(=O)c3ccccc3)=NN(c3ccc(Br)cc3)C2C1=O (stereo unspecified)	·	3	·	40	·	-17
Cc1c(N=C2N=C(NC(=O)c3cccs3)c3ccccc32)c(=O)n(-c2ccccc2)n1C	-24	3	-32	89*	15	-66
COc1ccc(CN2CC(=O)N(c3ccc(Cl)cc3)C2=S)cc1OC	2	3	-5	-4	2	16
CCCCCCc1cc2cc(-c3nnc(-c4ccccc4OC)o3)c(=O)oc2cc1O	5	48*	-11	230*	-1	-302
COc1ccc(Oc2cnn(-c3ccccc3)c(=O)c2Br)cc1	3	-1	6	-4	0	15
O=C1C(SCCO)=C(SCCO)C(=O)c2ccccc21	-121	53*	-6	1	3	-22
COc1ccccc1C(=O)NC(=S)NNC(=O)c1sc2ccccc2c1Cl	3	0	-6	251*	-3	-254
Cc1ccc(N=Nc2ccc(O)c(P(=O)(c3ccccc3)c3ccccc3)c2)cc1	-1	-1	-9	-1	-4	108*
O=C(O)CCCNCc1ccccc1F	7	·	-2	-2	-5	-9
CCN1CCc2c(sc(NC(=O)c3ccc(S(=O)(=O)N(C)c4ccccc4)cc3)c2C(=O)NC)C1	-35	14	-44	162*	52*	-146
CCCCOC(=O)Nc1cccc(Cl)c1C	6	-1	2	0	3	-8
Cc1ccc(S(=O)(=O)NCC(=O)N(CC(=O)NCC2CCCO2)Cc2ccco2)cc1 (stereo unspecified)	-1	-1	-3	0	3	-20
COc1ccc(C(=O)Nn2c(SCC(=O)N3CCC(C)CC3)nc3ccccc3c2=O)cc1	-2	-2	-5	-1	-1	-10
O/C(=C\c1nc2ccccc2nc1/C=C(\O)c1ccccc1)c1ccccc1	-13	4	-10	0	-4	84*
C(=C\c1ccco1)/C1=NN(c2ccccc2)C(c2ccco2)C1 (stereo unspecified)	-3	4	-41	46	3	-99
CN1C(=O)NC(c2ccccc2)C2=C1CN(CCc1ccccc1)C2=O (stereo unspecified)	5	1	-1	0	1	125*
COc1ccc(/C=C2/SC(c3ccc(C)cc3)=NC2=O)cc1OC	-16	-5	-33	36	28	-32
O=C(CSc1ncnc2sc(-c3ccccc3)cc12)NC1CCS(=O)(=O)C1 (stereo unspecified)	-2	7	-23	-1	-6	2
COC(=O)CCC(C)N1CCC(Oc2ccc(C(=O)N3CCCC3)cc2)CC1 (stereo unspecified)	4	-3	6	4	-8	-6
CCOC(=O)C1C(C)=CC(=O)CC1c1ccco1 (stereo unspecified)	4	4	5	22	7	67*
COc1ccc(C2CC(C(F)(F)F)n3nc(C(=O)O)c(Cl)c3N2)cc1OC (stereo unspecified)	18*	-2	-2	3	-1	3
SMILES	IDE act	IDE cell inh	RTF Ca sens inh	CRFBP-R2 agonist	cardiac RTF act	CRFR2-BP antag
CCOC(=O)c1cn(CC(=O)Nc2cccc(F)c2)nn1	-3	2	-8	0	-9	34
COc1ccc(CNC(=O)COC(=O)[C@H](Cc2ccccc2)NC(=O)c2cccs2)cc1	2	3	-5	-1	-2	7
Cc1[nH]c(=O)[nH]c(=O)c1S(=O)(=O)Nc1ccc(F)c([N+](=O)[O-])c1	2	·	-11	1	-3	3
O=C(C1=NN(c2ccccc2)C2C(=O)N(c3ccc(Cl)cc3)C(=O)C12)c1ccccc1 (stereo unspecified)	-18	15	-30	48	38*	-57
COc1ccc(C2C=C(c3ccccc3)Nc3ncnn32)cc1 (stereo unspecified)	-1	2	-29	1	9	14
Cc1cccc(C(=O)NCCN2CCOCC2)c1[N+](=O)[O-]	28*	1	0	-6	7	19
Cc1cc(C)nc(/N=C(\N)Nc2cccc(OCc3ccccc3)c2)n1	4	-3	5	108*	-8	-47
COCC(=O)N1CCC(Oc2ccc(C(=O)NCCCC3CCCC3)cc2)CC1	0	·	-5	0	2	15
O=C(CSc1nc(-c2ccccc2)cs1)NCCCN1CCCC1=O	4	-3	-4	-1	-3	-3
Cc1cc2oc(=O)cc(-c3ccccc3)c2c(C)c1-c1ccc(O)cc1	0	·	1	0	-3	50*
CCn1cc(C(=O)OCC(=O)c2cc(C)n(-c3ccccc3)c2C)c(=O)c2ccc(C)nc21	5	-7	4	1	-1	18
CCC(C(N)=O)N1C(=O)C2C3CCC(C3)C2C1=O (stereo unspecified)	·	·	·	-3	·	15
Cc1nc(Cl)sc1C(=O)Nc1cccc2ccccc12	4	2	11	-2	6	21
COc1ccc(NC(=O)c2ccc([N+](=O)[O-])cc2[N+](=O)[O-])c(OC)c1	2	3	-7	-1	4	6
Cc1ccc(S(=O)(=O)ON2C(=O)c3ccccc3C2=O)c(C)c1	-1	4	-5	2	1	63*

Source: PubChem
